This is an account of results in PubChem BioAssay AID1220 (Sanford-Burnham Center for Chemical Genomics, 2008).

Structures are written as SMILES. Among all 190,000 compounds or so, about 1,300 (0.68%) were called active. No stated cut-off is given here; in the data, active means inhibition above about 50%; inactive means the rest. Shown is part of a subset that was picked to be rich in actives.

The target in this assay is Mannose-6-phosphate isomerase (Homo sapiens) (UniProt P34949). Put plainly: human PMI inhibitors, high substrate, primary screen, biochemical, fluorescence intensity, high mannose 6-phosphate (AID 1220). As to conditions: recombinant PMI enzyme, coupled fluorescence intensity; at 20 µM; active compounds read high.
Chain of Mannose-6-phosphate isomerase (Homo sapiens) (P34949 whole entry, looked up): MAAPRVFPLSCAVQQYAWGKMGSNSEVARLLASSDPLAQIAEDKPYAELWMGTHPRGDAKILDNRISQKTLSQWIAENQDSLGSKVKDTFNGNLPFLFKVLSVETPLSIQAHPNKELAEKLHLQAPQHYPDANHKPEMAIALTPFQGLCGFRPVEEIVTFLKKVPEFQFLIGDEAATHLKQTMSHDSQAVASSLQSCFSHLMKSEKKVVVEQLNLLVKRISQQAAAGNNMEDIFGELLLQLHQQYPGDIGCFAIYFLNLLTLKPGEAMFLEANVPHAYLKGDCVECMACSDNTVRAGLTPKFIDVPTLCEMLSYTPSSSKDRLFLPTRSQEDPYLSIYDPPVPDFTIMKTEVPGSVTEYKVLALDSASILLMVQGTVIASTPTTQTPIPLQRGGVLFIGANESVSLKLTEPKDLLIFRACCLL
One may read the inhibition as the change of the read-out against control, counted positive when it falls. For the compound `CCN(CC)C(=O)N1c2ccccc2CC(N(CC)CC)c2ccccc21` (configuration not stated), the inhibition was -19.4% (inactive).

For the compound `Brc1ccc(-c2nc(-c3ccccn3)no2)o1`, the inhibition was -1.3% (inactive).

As for `COc1cc2nc(CN3CCC(Cc4ccccc4)CC3)[nH]c(=O)c2cc1OC`, the inhibition is -12.9% (inactive).

On to `COc1cc(NCCC(=O)c2cccs2)c(OC)cc1Cl`, for which the inhibition was 51.4% (active).

As for `Cc1ccc(/C=C/C(=O)c2ccccc2)cc1`, the inhibition was 11.2% (inactive).

For the compound `COc1cc(/C=C(\C#N)C(=O)Nc2ccc3ccccc3c2)c([N+](=O)[O-])cc1OC`, the inhibition was 67% (active).

Consider `Oc1[nH]c2ccccc2c1/C=N/c1nccs1`, for which the inhibition was -1% (inactive).

In the case of `Cc1ccc(N2CCN(C(=S)c3ccc(-c4cccc([N+](=O)[O-])c4)o3)CC2)cc1`, the inhibition was 26.5% (inactive).

In the case of `O=C(O)c1ccc2c(c1)CCC2`, the inhibition was 0.1% (inactive).

For `Cc1cc(C)c(C(=O)/C=C/C=C/c2ccccc2)c(=O)[nH]1`, the inhibition is 22.8% (inactive).

As for `COc1ccc(S(=O)(=O)N2CCSC2c2ccc(OC)c(OC)c2)cc1` (configuration not stated), the inhibition was -17.1% (inactive).

For `CCN(CC)Cc1cc(O)c(CN(CC)CC)cc1O`, the inhibition was 54.7% (active).

Regarding `O=C(CSc1ncccc1C(=O)O)c1ccccc1`, the inhibition is -60.9% (inactive).

With `CCOc1cc(NC(=S)NCC2CCCO2)c(OCC)cc1NC(=O)c1ccc(C)cc1` (configuration not stated), the inhibition is 58.2% (active).

Consider `O=[N+]([O-])c1ccc2c(c1)ncn2-c1ccccc1`, for which the inhibition was -7.7% (inactive).

`Cn1c2ccccc2c2ncn(CCC3=CCCCC3)c(=O)c21`: the inhibition was 9.7% (inactive).

On to `O=C(C1=C[C@H](c2ccc(C(F)(F)F)cc2)C[C@H](OCCCCO)O1)N1CCOCC1`, for which the inhibition was -0.7% (inactive).

Turning to `COc1ccc2c(c1)Cc1sc(NC(=O)c3ccco3)nc1-2`, the inhibition was 45.8% (inactive).

Consider `O=C(N/N=C\c1cccc([N+](=O)[O-])c1O)C1COc2ccccc2O1` (configuration not stated), for which the inhibition was -15.4% (inactive).

As to `CCCC(=O)Nc1ccc(S(=O)(=O)Nc2cc(C)nc(C)n2)cc1`, the inhibition is 4.9% (inactive).

`O=C(O)/C=C/C(=O)Nc1ccc2nccnc2c1`: the inhibition was 56.2% (active).

Consider `Cc1ccc(-n2nc(C)c(/C=N/NC(=O)c3cccnc3)c2Cl)cc1`, for which the inhibition is 15.6% (inactive).

In the case of `COc1ccc(-c2nc(C#N)c(N3CCN(c4cccc(Cl)c4)CC3)o2)cc1OC`, the inhibition was 4.2% (inactive).

In the case of `COc1ccc(S(=O)(=O)N=C2C=C(C)C(=O)C(C)=C2)cc1`, the inhibition was 61.5% (active).

For the compound `NC1CCCCC1N=Cc1c(O)n(CCc2ccc(F)cc2)c(=O)[nH]c1=O` (configuration not stated), the inhibition is 2.4% (inactive).

On to `COc1ccc(Cn2nnnc2C(c2ccc3ncccc3c2)N2CCN(C3CCCCC3)CC2)cc1` (configuration not stated), for which the inhibition was -3.1% (inactive).

As to `CCOC(=O)c1nn(-c2ccc(OC)cc2)c(=O)c2c(N)scc12`, the inhibition is 27.4% (inactive).

On to `CCn1cc(C(=O)NC(=S)Nc2cccc(O)c2)cn1`, for which the inhibition was 0.6% (inactive).

As to `O=C(NC(=S)N1CCN(Cc2ccccc2)CC1)c1cccnc1`, the inhibition is 58.4% (active).

For the compound `CC1=CC(C)(C)N(C(=O)CNC2CCCCC2)c2cc(C)ccc21`, the inhibition was 2.1% (inactive).

As for `COCCn1c(C)cc(C(=O)COc2nc3ccccc3nc2C)c1C`, the inhibition was 8.5% (inactive).

On to `CCOc1ccc(S(=O)(=O)n2cc(F)c(=O)[nH]c2=O)cc1`, for which the inhibition was 11.2% (inactive).

Consider `Fc1ccc(NC(=S)Nc2cccc3cnccc23)cc1`, for which the inhibition was -10.5% (inactive).

As for `Cc1c(Cl)cccc1NC(=O)Cn1cc(C(F)(F)F)cc(Cl)c1=O`, the inhibition is -5.8% (inactive).

In the case of `COc1cc(CNc2ccc(N3CCN(C(C)=O)CC3)cc2)ccc1OCc1ccccc1`, the inhibition is 38.7% (inactive).

Turning to `CCc1ccc(C2CC(=O)N3CN(c4ccccc4)CSC3=C2C#N)cc1` (configuration not stated), the inhibition was -47.1% (inactive).

`O=S(=O)(c1ccccc1)N1CCN=C1SCc1ccc(Cl)c(Cl)c1`: the inhibition was -0.5% (inactive).

As for `Cc1cc(C)c(NC(=O)CS)c(Cl)c1`, the inhibition is -11.6% (inactive).

For the compound `Cc1nnc(Sc2nc3c(c(=O)n(C)c(=O)n3C)n2Cc2ccc(Cl)cc2)s1`, the inhibition is 7.9% (inactive).

Take `Cc1ccccc1NC(=O)CC(O)(C(F)(F)F)C(F)(F)F`: the inhibition was -6% (inactive).

For `Oc1cc2c(cc1C(c1ccc(Br)cc1)N1CCCC1)OCO2` (configuration not stated), the inhibition was 68.1% (active).

For `O=C(/C=C\c1ccco1)Oc1cccc2cccnc12`, the inhibition was 34.3% (inactive).

In the case of `Fc1cc(F)cc(NC(=S)N2CCC(c3ccccc3)C2)c1` (configuration not stated), the inhibition is -2.1% (inactive).

Take `COc1ccc(N=Cc2oc3ccc4ccccc4c3c2O)cc1`: the inhibition was 13.8% (inactive).

Take `COc1ccccc1Nc1ccc(N)cc1`: the inhibition is 23.2% (inactive).

Turning to `Oc1ccc(/C=N/Nc2nc(N3CCCCCC3)nc(N3CCCCCC3)n2)c(O)c1`, the inhibition was 19.9% (inactive).

In the case of `CCc1ccc(NC(=O)NCCN2CCc3ccccc3C2)cc1`, the inhibition is -6.5% (inactive).

In the case of `Cc1cc2nn(-c3cccc4ccccc34)nc2cc1NC(=O)c1cccs1`, the inhibition is 15.2% (inactive).

Regarding `O=C1NC(=S)S/C1=C/c1ccc(N2CCOCC2)o1`, the inhibition was -14% (inactive).

As for `O=C(N/N=C/c1ccncc1)c1cccc(NC(=O)c2ccc(Cl)cc2)c1`, the inhibition was -140% (inactive).

`Cc1ccc(NCC(=O)N=Nc2c(O)n(C)c3ccccc23)cc1`: the inhibition was -2.1% (inactive).

With `O=C(c1ccccc1F)c1cc2c(cc1[N+](=O)[O-])OCCO2`, the inhibition is 51.7% (active).

`COc1cc2c(C#N)c(N3CCN(C)CC3)nc(N)c2c(N)n1`: the inhibition was 34.6% (inactive).

For `CC(C)C(=O)NC(c1cccc([N+](=O)[O-])c1)c1c(O)ccc2ccccc12` (configuration not stated), the inhibition was 26.6% (inactive).

As for `Oc1ccc2ccccc2c1C=Nc1ccc(N2CCOCC2)cc1`, the inhibition was 29% (inactive).

For the compound `CCOc1cc(N2CCOCC2)c(OCC)cc1NC(=O)CN1CCCC(C)C1` (configuration not stated), the inhibition was 30.5% (inactive).

`O=C(Nc1ccc(F)cc1)Nc1ccc(N2CCOCC2)c2nonc12`: the inhibition is 38% (inactive).

As for `Nc1cnccc1C(=O)O`, the inhibition is 63.7% (active).

As to `CSc1nc2c(cc1C#N)CCCCC2`, the inhibition is -0.4% (inactive).

As to `Cn1c2c(c(=O)n(C)c1=O)[C@@]1(C(=O)Nc3ccccc31)C(C#N)=C(N)O2`, the inhibition is 54.6% (active).

Turning to `Cc1ccc(-c2nc(N)sc2-c2ccc(C)cc2)cc1`, the inhibition is 13.6% (inactive).

As to `COc1cccc(C(=O)Oc2c(CN3CCOCC3)cc(Cl)c3cccnc23)c1`, the inhibition was 24% (inactive).

Take `CC1(C(=O)O)Sc2[nH]c(=O)sc2C2c3ccccc3OC(=O)C21` (configuration not stated): the inhibition was 14.1% (inactive).

Take `CCOC(=O)N1CCC(NS(=O)(=O)c2ccc3c(c2)oc(=O)n3C)CC1`: the inhibition is 12.9% (inactive).

In the case of `O=C(C1=C[C@H](c2csc3ccccc23)C[C@H](OCCCCO)O1)N1CCN(Cc2ccccc2)CC1`, the inhibition was 22.9% (inactive).

As for `O=C(COc1cccc2cccnc12)NCC(F)(F)F`, the inhibition is 56.1% (active).

On to `Oc1c(Br)cc(Br)cc1C=Nc1ccc2c(c1)OCCO2`, for which the inhibition is 59.7% (active).

For the compound `O=C(Nc1ccc(S(=O)(=O)NCc2ccccc2)cc1)Nc1ccc2c(c1)OCO2`, the inhibition is 8.6% (inactive).

With `CN(C)c1ccc(C=Nc2ccccc2)cc1`, the inhibition is -10.5% (inactive).

In the case of `CCc1ccc(O)c(N=Cc2cccc(C)c2O)c1`, the inhibition was 17.4% (inactive).

Turning to `CCCc1nnc2c(N(C)S(=O)(=O)c3ccccc3)nc3ccccc3n12`, the inhibition is 4.2% (inactive).

For the compound `CC1CCCCC1NCC(=O)NCc1ccc(F)cc1` (configuration not stated), the inhibition was -10.5% (inactive).

As to `CC(=O)NC(=S)Nc1ccc(S(=O)(=O)N2CCOCC2)cc1`, the inhibition is -4.7% (inactive).

In the case of `O=C1CCCC2=C1C(c1ccccc1)CC(=O)N2c1ccc(F)cc1F` (configuration not stated), the inhibition is 5.4% (inactive).

Consider `COc1cc(C2NC(=O)NC(O)(C(F)(F)F)C2C(=O)c2ccc(Cl)cc2)ccc1O` (configuration not stated), for which the inhibition was 2.5% (inactive).

`COc1cc(CN2CCNC(=O)C2CC(=O)N2CCCCO2)cc(OC)c1` (configuration not stated): the inhibition was 52% (active).

Take `COc1ccc2c(c1)CC/C(=C\C=C\c1ccccc1OC)C2=O`: the inhibition was 53.3% (active).

As for `CCN(CC)c1cc(C)c2cc(NC(=O)c3cccs3)ccc2n1`, the inhibition is 10.3% (inactive).

As for `CCOC(=O)COc1ccc2ccccc2c1/C=C/[N+](=O)[O-]`, the inhibition is 54.6% (active).

For the compound `O=C(CCCCn1c(=O)c2ccccc2n(CC(=O)Nc2cccc(F)c2)c1=O)NCc1ccco1`, the inhibition was 9.4% (inactive).

As for `N#CC1=C(N)Oc2cc(O)c(C=Nc3ccccc3)cc2C1c1ccccc1` (configuration not stated), the inhibition was -4% (inactive).

Consider `C(=N\Nc1nc2ccccc2[nH]1)/c1ccccn1`, for which the inhibition was -33.9% (inactive).

Take `CC(=O)N1CC(c2ccccc2)C(c2ccc(Cl)cc2)=N1` (configuration not stated): the inhibition was 11.8% (inactive).

`Cc1ccc(N2CCN(C(=O)c3cc(C(=O)c4ccccc4C)c[nH]3)CC2)c(C)c1`: the inhibition was 16.7% (inactive).

`CCCn1c(C)cc(/C=C(\C#N)C(=O)OCC(=O)NC(=O)NC(C)(C)C)c1C`: the inhibition was -3.7% (inactive).

For `COc1cc(/C=N/NC(=O)C(Cc2c[nH]c3ccccc23)NC(=O)OCC(C)C)cc([N+](=O)[O-])c1OCc1ccccc1` (configuration not stated), the inhibition is 53.6% (active).

As to `Cc1nc2cc(C)c(C)cc2s1`, the inhibition is -8.8% (inactive).

In the case of `COc1nc(Nc2cccc([N+](=O)[O-])c2)nc(OC)n1`, the inhibition was 11.7% (inactive).

Take `O=C(CNc1cccc2ccccc12)N/N=C/c1cccc(Oc2ccccc2)c1`: the inhibition was 51.8% (active).

As to `Cc1cccc(N=Cc2[nH]c3ccc(Br)c(Cl)c3c2O)c1`, the inhibition is -1.9% (inactive).

Turning to `CCCCOC(=O)C1[C@H]2C(=O)N(CCc3ccccc3)C[C@]23C=C[C@H]1O3` (some centres not stated), the inhibition was -0.4% (inactive).

As for `Cn1cc(/C=N\O)nc2c(=O)n(-c3ccccc3)c(=O)nc1-2`, the inhibition is 56.5% (active).

With `CC(C)COCc1ccc(O)c2ncccc12`, the inhibition is 14.9% (inactive).

Regarding `O=C(O)c1cc2c(ccc3ccccc32)o1`, the inhibition is 9.6% (inactive).

Take `Cc1ccc(S(=O)(=O)N2CCN(c3ccc([N+](=O)[O-])c4cccnc34)CC2)cc1`: the inhibition is 20.2% (inactive).

As to `N#CC(C#N)=C1C=C2C=C(N3CCCCC3)CCC2CC1` (configuration not stated), the inhibition was 58.7% (active).

Take `C=CCn1c(SCC(N)=O)nnc1-c1cccc(Br)c1`: the inhibition is 1% (inactive).
